Test results from PubChem BioAssay (EPA / NIEHS).
Results filed as inconclusive are left out. Active and inactive are the calls of the source. The calls were made as follows: active = hit-call score of the fitted dose curve at least 0.9, where 1 is the maximum; inconclusive = response in the unintended direction; inactive = score below 0.9.

Each compound was assayed against human RAR-related Orphan Receptor beta (RORb), RORB (gene 6096) (UniProt Q92753) (assay: ATG_RORb_TRANS: Attagene TRANS-FACTORIAL HepG2 Assay for human RAR-related Orphan Receptor beta (RORb) (AID 2283010)).
How it was run: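 HepG2 cells were transiently transfected with multiplexed GAL4-UAS reporter units expressing chimeric nuclear receptor–GAL4 proteins, then dosed for 24 h. Reporter mRNA was quantified by RT-PCR with fluorescent labelling and capillary electrophoresis; gain of signal was fitted relative to DMSO.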

Chain of human RAR-related Orphan Receptor beta (RORb), RORB (gene 6096) (Q92753 whole entry, looked up, the tested form may be a part): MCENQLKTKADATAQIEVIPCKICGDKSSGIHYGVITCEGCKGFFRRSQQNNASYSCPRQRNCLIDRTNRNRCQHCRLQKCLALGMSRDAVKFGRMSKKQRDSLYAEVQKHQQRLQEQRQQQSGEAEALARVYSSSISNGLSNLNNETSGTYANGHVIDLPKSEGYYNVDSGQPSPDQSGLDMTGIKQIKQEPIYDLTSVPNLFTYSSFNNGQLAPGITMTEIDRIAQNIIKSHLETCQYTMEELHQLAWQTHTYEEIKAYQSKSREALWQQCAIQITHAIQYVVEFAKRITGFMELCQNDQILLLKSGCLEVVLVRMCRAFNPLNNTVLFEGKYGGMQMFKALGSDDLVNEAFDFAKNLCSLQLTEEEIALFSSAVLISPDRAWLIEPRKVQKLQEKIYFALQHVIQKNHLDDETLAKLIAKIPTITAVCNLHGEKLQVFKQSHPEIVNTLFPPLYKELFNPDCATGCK

Row | SMILES | outcome
1 | CCCCCCCCCCCC#N | inactive
2 | CC(=O)C=Cc1ccccc1 | inactive
3 | CC(C)CCCCCCCOC(=O)c1ccccc1C(=O)OCCCCCCCC(C)C | inactive
4 | N#CCNCC#N | inactive
5 | O=[N+]([O-])C=Cc1ccccc1 | inactive
6 | O=C(O)CCl | inactive
7 | CC(O)CN(CC(C)O)CC(C)O (stereo not given) | inactive
8 | Cc1ccc(C)c2ccccc12 | inactive
9 | COC(=O)COc1ccc(Cl)cc1Cl | inactive
10 | [CH3][Sn]([Cl])([Cl])[Cl] | inactive
11 | c1ccc2c(c1)CCCC2 | inactive
12 | CCOC(=O)C1OC1(C)c1ccccc1 (stereo not given) | inactive
13 | [Cl][Sb]([Cl])[Cl] | inactive
14 | C=CC(=O)OCCO | inactive
15 | CCCCCCCCCCCCCCCC[N+](C)(C)C | inactive

These compounds were tested against human RAR-related Orphan Receptor gamma (RORg), RORC (gene 6097) (UniProt P51449) (assay: ATG_RORg_TRANS: Attagene TRANS-FACTORIAL HepG2 Assay for human RAR-related Orphan Receptor gamma (RORg) (AID 2283011)).
How it was run: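 HepG2 cells transiently transfected with GAL4-UAS reporter units and chimeric RORg-Gal4 construct; after 24 h chemical exposure, reporter mRNA measured by RT-PCR with fluorescent capillary electrophoresis, gain of signal fitted against DMSO.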

Chain of human RAR-related Orphan Receptor gamma (RORg), RORC (gene 6097) (P51449 whole entry, looked up, the tested form may be a part): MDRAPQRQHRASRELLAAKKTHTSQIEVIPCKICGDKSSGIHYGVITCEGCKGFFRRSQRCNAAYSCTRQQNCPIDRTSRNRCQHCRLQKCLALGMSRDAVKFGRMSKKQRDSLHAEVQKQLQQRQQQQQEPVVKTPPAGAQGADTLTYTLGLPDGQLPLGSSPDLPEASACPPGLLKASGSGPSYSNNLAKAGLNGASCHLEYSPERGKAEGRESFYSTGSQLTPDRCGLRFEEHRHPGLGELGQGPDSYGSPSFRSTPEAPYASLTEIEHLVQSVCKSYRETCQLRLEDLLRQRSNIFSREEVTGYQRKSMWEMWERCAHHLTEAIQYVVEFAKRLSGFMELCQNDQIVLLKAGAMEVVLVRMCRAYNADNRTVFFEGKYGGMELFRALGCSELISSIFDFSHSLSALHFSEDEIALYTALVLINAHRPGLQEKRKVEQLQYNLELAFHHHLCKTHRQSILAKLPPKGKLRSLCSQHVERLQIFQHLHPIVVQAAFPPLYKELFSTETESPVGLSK

Row | SMILES | outcome
16 | CC(=O)C=Cc1ccccc1 | inactive
17 | CCC(=O)c1ccc(Cl)cc1 | inactive
18 | C=CC(=O)OC | inactive
19 | CC(C)CCCCCCCOC(=O)c1ccccc1C(=O)OCCCCCCCC(C)C | inactive
20 | N#CCNCC#N | inactive
21 | O=[N+]([O-])C=Cc1ccccc1 | inactive
22 | Nc1ccc(Cl)c(Cl)c1 | inactive
23 | O=C(O)CCl | inactive
24 | CC(O)CN(CC(C)O)CC(C)O (stereo not given) | inactive
25 | O=[N+]([O-])c1ccc(Cl)cc1 | inactive
26 | COC(=O)COc1ccc(Cl)cc1Cl | inactive
27 | [CH3][Sn]([Cl])([Cl])[Cl] | inactive
28 | Nc1ccc(-c2ccc(N)c(N)c2)cc1N | inactive
29 | c1cc(OCC2CO2)ccc1Cc1ccc(OCC2CO2)cc1 (stereo not given) | inactive
30 | c1ccc2c(c1)CCCC2 | inactive
31 | [Cl][Sb]([Cl])[Cl] | inactive
32 | O=C(O)C(Br)Br | inactive
33 | CCCCCCCCCCCCCCCC[N+](C)(C)C | inactive

What follows are compounds tested against Retinoic acid receptor RXR-alpha (Homo sapiens) (UniProt P19793) (assay: ATG_RXRa_TRANS: Attagene TRANS-FACTORIAL HepG2 Assay for human Retinoid X Receptor alpha (RXRa) (AID 2283012)).
How it was run: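 HepG2 cells transiently transfected with multiplexed GAL4-UAS reporter units and chimeric NR-GAL4 fusions, dosed 24 h. Reporter mRNA measured by RT-PCR, FAM labelling, HpaI digestion and capillary electrophoresis; gain-of-signal fitted relative to DMSO baseline.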

Chain of Retinoic acid receptor RXR-alpha (Homo sapiens) (P19793 whole entry, looked up, the tested form may be a part): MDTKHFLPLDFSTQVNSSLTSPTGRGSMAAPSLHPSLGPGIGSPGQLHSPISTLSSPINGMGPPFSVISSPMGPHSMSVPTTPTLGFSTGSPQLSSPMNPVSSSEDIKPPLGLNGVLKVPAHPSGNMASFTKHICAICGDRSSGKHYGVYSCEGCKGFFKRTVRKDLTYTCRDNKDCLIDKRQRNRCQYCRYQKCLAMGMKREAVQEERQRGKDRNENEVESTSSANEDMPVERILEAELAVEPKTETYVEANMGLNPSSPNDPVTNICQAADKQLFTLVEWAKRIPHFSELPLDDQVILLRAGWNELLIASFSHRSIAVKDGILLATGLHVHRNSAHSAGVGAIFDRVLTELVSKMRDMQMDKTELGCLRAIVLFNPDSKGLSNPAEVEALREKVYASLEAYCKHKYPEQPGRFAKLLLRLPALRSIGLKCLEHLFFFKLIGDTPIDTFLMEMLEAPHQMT

Row | SMILES | outcome | AC50
34 | CCCCCCCCCCCC#N | inactive | –
35 | O=C(NC(=O)c1c(F)cccc1F)Nc1ccc(Oc2ccc(C(F)(F)F)cc2Cl)cc1F | inactive | –
36 | CC1CCCC1.[C-]#[O+].[C-]#[O+].[C-]#[O+].[Mn] | inactive | –
37 | CC(=O)C=Cc1ccccc1 | inactive | –
38 | CCC(=O)c1ccc(Cl)cc1 | inactive | –
39 | Nc1ccccc1C(=O)Oc1ccc2ccccc2c1 | – | 152 µM (active)
40 | CC(C)CCCCCCCOC(=O)c1ccccc1C(=O)OCCCCCCCC(C)C | inactive | –
41 | N#CCNCC#N | inactive | –
42 | CN(C)N | inactive | –
43 | O=[N+]([O-])C=Cc1ccccc1 | inactive | –
44 | Nc1ccc(Cl)c(Cl)c1 | inactive | –
45 | O=C(O)CCl | inactive | –
46 | O=[N+]([O-])c1ccc(Cl)cc1 | inactive | –
47 | Cc1ccc(C)c2ccccc12 | inactive | –
48 | COC(=O)COc1ccc(Cl)cc1Cl | inactive | –
49 | CC(=O)c1cc2c(cc1C)C(C)(C)C(C)CC2(C)C (stereo not given) | – | 22.8 µM (active)
50 | Nc1ccc(-c2ccc(N)c(N)c2)cc1N | inactive | –
51 | c1cc(OCC2CO2)ccc1Cc1ccc(OCC2CO2)cc1 (stereo not given) | inactive | –
52 | C=CC(=O)OCCCCOC(=O)C=C | inactive | –
53 | c1ccc2c(c1)CCCC2 | inactive | –
54 | CCOC(=O)C1OC1(C)c1ccccc1 (stereo not given) | inactive | –
55 | COc1ncc(F)c2nc(S(=O)(=O)Nc3c(F)cccc3F)nn12 | inactive | –
56 | C[C@]12CC[C@H]3[C@@H](CC[C@@]45O[C@@H]4C(O)=C(C#N)C[C@]35C)[C@@H]1CC[C@@H]2O | inactive | –
57 | O=[N+]([O-])c1cc([N+](=O)[O-])c2ccccc2c1 | inactive | –
58 | O=C(O)C(Br)Br | inactive | –
59 | C=CC(=O)OCCO | inactive | –
60 | CCCCCCCCCCCCCCCC[N+](C)(C)C | inactive | –
